The values below come from PubChem BioAssay (Tox21).

Assay [1] concerns the target Thyrotropin receptor (Homo sapiens) (UniProt P16473). Put plainly: qHTS assay to identify small molecule antagonists of the thyroid stimulating hormone receptor (TSHR) signaling pathway (AID 1259385; calls by dose curve; note: nearly all actives have a fitted effect of over 20% in size). In outline: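 TSHR-HEK293 cells were plated and held 18 h at 37C/5% CO2, then given compound plus Ro20-1724 and stimulated with TSH at 1.5 ng/mL final. After 30 min at room temperature, cAMP was detected with cAMP-d2/anti-cAMP-cryptate (1 h) by fluorescence.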

A short description of assay [2]: qHTS assay to identify small molecule agonists of the estrogen receptor alpha (ER-alpha) signaling pathway in the presence of an antagonist - cell viability counter screen (AID 1259386).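 Note: cells exposed to compounds for 22 h at 37 °C before the viability read; nearly all actives have a fitted effect of over 30% in size.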 Note: potency is the fitted concentration of half-maximal effect. In outline:
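Read-out: CellTiter-Fluor fluorescence after 1hr reagent incubation, measured in the same wells as the luciferase readout. VM7Luc4E2 cells were exposed to 15 compound concentrations with 10.0nM ICI-182,780 for 22hr at 37C.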
(qHTS replaces the single test concentration by a dilution series.)

Assay [3] concerns the target Progesterone receptor (Homo sapiens) (UniProt P06401). Put plainly: qHTS assay to identify small molecule agonists of the progesterone receptor (PR) signaling pathway (AID 1346784; calls by dose curve; note: nearly all actives have a fitted effect of over 30% in size; note: potency is the fitted concentration of half-maximal effect). Put shortly: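 Agonist mode, quantitative HTS format in a HEK 293T line expressing a UAS-controlled beta-lactamase reporter; 16 hr compound exposure at 37C in 2% charcoal-stripped FBS, then LiveBLAzer B/G FRET fluorescence.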

For assay [4] the target is unchanged. Put plainly: qHTS assay to identify small molecule antagonists of the progesterone receptor (PR) signaling pathway (AID 1346795; active = well fitted inhibition curve with a large enough effect in the signal ratio in the repeat runs, not every such curve was filed as active; the % refers to the signal ratio; note: potency is the fitted concentration of half-maximal effect). In outline:
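HEK293T PR-UAS-bla reporter cells in charcoal-stripped serum (2%) received compound after a 6 hr settling period, followed by R5020 agonist at 1 nM final; 16 hr incubation preceded the FRET substrate step and fluorescence measurement.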

Assay [5] can be described thus: qHTS assay to identify small molecule antagonists of the progesterone receptor (PR) signaling pathway - cell viability counter screen (AID 1346798). Note: series mostly up to about 92 µM; nearly all actives have a fitted effect of over 50% in size. Put shortly:
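Same-well multiplex: after 16 hr at 37C with compound and R5020 stimulation, HEK293T cells carrying a UAS-bla reporter received LiveBLAzer substrate (2 hr RT), then CellTiter-Glo (30 min RT) for luminescent viability.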

Assay [6] can be described thus: qHTS assay to identify small molecule agonists of the progesterone receptor (PR) signaling pathway - cell viability counter screen (AID 1346799; calls by dose curve; note: nearly all actives have a fitted effect of over 45% in size). In outline:
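Counter screen for cytotoxicity: compound-treated PR-UAS-bla HEK293T cells (16 hr, 37C, 5% CO2) were assayed with CellTiter-Glo, luminescence measured after 30 min at room temperature.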

The nature of assay [7]: qHTS assay to identify small molecule antagonists of the TGF-beta/Smad signaling pathway - cell viability counter screen (AID 1346824). Note: nearly all actives have a fitted effect of over 50% in size. In outline:
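SBE-bla HEK 293T cells were plated overnight at 37 C, then given compounds in DMSO plus TGF-beta1 (added as 0.25 ng/mL solution) for 5 hr. After the bla read, CellTiter-Glo was added to the same wells and luminescence read after 30 min at room temperature.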

The nature of assay [8]: qHTS assay to identify small molecule agonists of the TGF-beta/Smad signaling pathway - cell viability counter screen (AID 1346829). Note: top concentration of the series differs between compounds; nearly all actives have a fitted effect of over 45% in size. In outline:
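CellTiter-Glo luminescence readout; SBE-bla HEK 293T cells, overnight plating, compound 5 hr at 37 C/5% CO2, then bla substrate 2 hr RT, then CellTiter-Glo 30 min RT.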

Assay [9] can be described thus: qHTS assay to identify small molecule agonists of the TGF-beta/Smad signaling pathway (AID 1346859; active = well fitted activation curve with a large enough effect in the signal ratio in the repeat runs, not every such curve was filed as active; the % refers to the signal ratio; note: series mostly up to about 77 µM). Put shortly:
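Smad-responsive beta-lactamase reporter cells (HEK 293T) received compounds from DMSO stocks after overnight attachment, were incubated 5 hr, then treated 2 hr with FRET substrate before dual-emission fluorescence measurement (405 nm excitation).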

Assay [10] addresses Thyrotropin-releasing hormone receptor (Homo sapiens) (UniProt P34981). Put plainly: qHTS assay to identify small molecule antagonists of the thyrotropin-releasing hormone receptor (TRHR) signaling pathway (AID 1346877; active = well fitted inhibition curve with a large enough effect in the repeat runs, not every such curve was filed as active; note: series mostly up to about 51 µM). Put shortly:
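HEK293/TRHR cells, 18 h, 37 °C; Ca2+ dye 2 h; cpd 5 min RT; TRH 1 nM final; fluorescence read 3 min, 1 s intervals; 15 concs, triplicate.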

For assay [11] the target is unchanged. Put plainly: qHTS assay to identify small molecule agonists of the thyrotropin-releasing hormone receptor (TRHR) signaling pathway (AID 1346891; calls by dose curve;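 note: HEK293 cells expressing TRHR with calcium dye readout; series mostly up to about 58 µM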). Put shortly: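 Agonist-mode calcium mobilisation screen: TRHR-transfected HEK293 cells cultured overnight (18 h), dye-loaded for 2 h at 37 °C, exposed to compounds, and monitored by fluorescence for 3 min.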
Assay [12] is described as follows: Human pregnane X receptor (PXR) small molecule agonists, qHTS cell viability counter screen (AID 1346977). Note: nearly all actives have a fitted effect of over 50% in size. Put shortly:
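Measures live-cell protease fluorescence (CellTiter-Fluor) in PXR-Luc HepG2 cells treated 24hr with compounds at 37C. Cells had 5hr to attach before pin transfer of DMSO solutions.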

Assay [13] in a line: Caspase-3/7 induction in HepG2 cells by small molecules, qHTS assay (AID 1346978). Note: nearly all actives have a fitted effect of over 15% in size. In outline:
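Wild-type HepG2 cells (2,000/well) were settled 5 h at 37 C, 5% CO2, then exposed to compounds in DMSO for 17 h. Caspase-3/7 activity was read by luminescence 30 min after adding Caspase-Glo 3/7 reagent at room temperature.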

A short description of assay [14]: Caspase-3/7 induction in CHO-K1 cells by small molecules, qHTS cell viability counter screen (AID 1346979). Note: nearly all actives have a fitted effect of over 35% in size. Note: potency is the fitted concentration of half-maximal effect. Put shortly: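 In the same wells as the caspase read, viability of compound-treated wild-type CHO-K1 cells was assessed using CellTiter-Fluor, added after 16hr at 37C and measured by fluorescence following 1hr further incubation.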
Assay [15] can be described thus: Caspase-3/7 induction in HepG2 cells by small molecules, qHTS cell viability counter screen (AID 1346981). Note: series mostly up to about 92 µM; nearly all actives have a fitted effect of over 30% in size. In outline:
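Fluorescence read-out of live-cell protease activity (CellTiter-Fluor) after 1 hr with reagent. This was measured in the same wells as the caspase-3/7 luminescence, on HepG2 cells exposed to DMSO-dissolved compounds for 16 hr at 37 C.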

Assay [16] has as its target Nuclear receptor subfamily 1 group I member 2 (Homo sapiens) (UniProt O75469). Put plainly: Human pregnane X receptor (PXR) small molecule agonists, qHTS assay (AID 1346982). Note: nearly all actives have a fitted effect of over 35% in size. Note: potency is the fitted concentration of half-maximal effect. In outline: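 HepG2 PXR-Luc reporter line, 5% charcoal-stripped FBS; 5 hr pre-incubation, compound (DMSO) 24 hr at 37 C/5% CO2; ONE-Glo 30 min RT; luminescence read-out.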
Assay [17] can be described thus: Caspase-3/7 induction in CHO-K1 cells by small molecules, qHTS assay (AID 1346980). Note: nearly all actives have a fitted effect of over 15% in size. In outline:
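Wild-type cells were seeded at 1,500 per well and settled 5 hr at 37 C, 5% CO2, then exposed to DMSO-dissolved compounds for 17 hr. Caspase-Glo 3/7 reagent was added, and luminescence was read after 30min at room temperature.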

The target in assay [18] is Nuclear receptor subfamily 1 group I member 2 (Rattus norvegicus) (UniProt Q9R1A7). Put plainly: Rat pregnane X receptor (rPXR) activation by small molecules, qHTS assay (AID 1346983). Note: nearly all actives have a fitted effect of over 20% in size. Note: potency is the fitted concentration of half-maximal effect. The conditions noted are these: rPXR luciferase reporter cells, One-Glo luminescence, 24 h; max activation: stronger effect = higher value. Put shortly:
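Cell-based rPXR luciferase reporter assay, 2,000 cells per well, rested 5hr at 37 C before compound addition in DMSO, then 24 hr at 37 C. One-Glo reagent was added and luminescence read after 30 min at room temperature.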

Assay [19] addresses Nuclear receptor subfamily 1 group I member 2 (Homo sapiens) (UniProt O75469). Put plainly: CYP3A4 induction through human pregnane X receptor (PXR) by small molecules, qHTS assay (AID 1346984). Note: nearly all actives have a fitted effect of over 40% in size. In outline:
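HepG2-derived DPX-2 line carrying PXR plus a CYP3A4-promoter luciferase reporter; cells plated 5 hr, compound-exposed 24 hr at 37C. CYP3A4 activity probed with 3uM (final) Luciferin-IPA for 3hr, then luciferase read after One-Glo.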

The target is the same in assay [20]. Put plainly: Human pregnane X receptor (PXR) activation by small molecules, qHTS assay (AID 1346985). Note: nearly all actives have a fitted effect of over 40% in size. Put shortly:
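DPX-2 cells (HepG2 co-transfected with a PXR response element and a CYP3A4-promoter luciferase construct) were seeded at 2,000 per well, rested 5 hr at 37C, then exposed to DMSO-dissolved compounds for 24 hr. Activation was read as luciferase luminescence.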

Values without a mark were called inactive. Results filed as inconclusive are left out. Active and inactive are the calls of the source. Unless noted, calls come from the whole dose curve; as a rule, active = well fitted curve in the direction sought with a large enough effect in the repeat runs; inconclusive = weak or mixed curves; inactive = no such curve, though single readings can be large; an effect the other way counts as inactive or inconclusive.
% is set by controls: 0 for no effect and ±100 for the full control effect.

Thyrotropin receptor (Homo sapiens), sequence (P16473 whole entry, looked up): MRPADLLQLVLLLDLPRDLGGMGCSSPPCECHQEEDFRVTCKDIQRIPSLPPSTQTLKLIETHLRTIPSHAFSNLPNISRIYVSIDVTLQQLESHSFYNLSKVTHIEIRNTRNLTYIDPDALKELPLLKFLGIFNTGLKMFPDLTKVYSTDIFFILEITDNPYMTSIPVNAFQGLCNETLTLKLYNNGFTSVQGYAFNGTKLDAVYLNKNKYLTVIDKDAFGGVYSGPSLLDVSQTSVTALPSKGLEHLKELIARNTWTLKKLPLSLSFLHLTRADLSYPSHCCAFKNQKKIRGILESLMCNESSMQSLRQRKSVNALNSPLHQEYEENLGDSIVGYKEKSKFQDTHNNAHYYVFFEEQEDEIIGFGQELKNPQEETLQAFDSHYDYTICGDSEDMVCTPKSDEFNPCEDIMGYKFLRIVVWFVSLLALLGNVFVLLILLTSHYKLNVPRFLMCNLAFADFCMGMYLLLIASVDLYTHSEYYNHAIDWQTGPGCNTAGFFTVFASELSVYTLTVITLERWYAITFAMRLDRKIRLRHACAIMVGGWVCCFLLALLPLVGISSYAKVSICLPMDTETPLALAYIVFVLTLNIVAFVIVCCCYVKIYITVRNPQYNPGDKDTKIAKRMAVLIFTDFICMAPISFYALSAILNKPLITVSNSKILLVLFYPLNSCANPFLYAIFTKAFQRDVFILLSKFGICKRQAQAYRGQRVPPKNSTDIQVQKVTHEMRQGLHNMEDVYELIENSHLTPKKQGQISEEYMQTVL
Nuclear receptor subfamily 1 group I member 2 (Homo sapiens), sequence (O75469 whole entry, looked up): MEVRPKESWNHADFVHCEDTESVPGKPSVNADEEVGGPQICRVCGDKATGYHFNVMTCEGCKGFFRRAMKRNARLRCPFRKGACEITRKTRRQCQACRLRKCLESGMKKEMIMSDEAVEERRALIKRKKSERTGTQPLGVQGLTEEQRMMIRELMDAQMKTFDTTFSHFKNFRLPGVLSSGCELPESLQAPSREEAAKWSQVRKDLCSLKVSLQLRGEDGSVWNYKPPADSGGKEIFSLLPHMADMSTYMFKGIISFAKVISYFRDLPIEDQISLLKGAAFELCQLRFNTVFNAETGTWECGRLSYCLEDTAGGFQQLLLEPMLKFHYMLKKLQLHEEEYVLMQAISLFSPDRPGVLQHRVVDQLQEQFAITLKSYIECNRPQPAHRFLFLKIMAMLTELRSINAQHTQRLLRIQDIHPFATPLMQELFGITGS
Thyrotropin-releasing hormone receptor (Homo sapiens), sequence (P34981 whole entry, looked up): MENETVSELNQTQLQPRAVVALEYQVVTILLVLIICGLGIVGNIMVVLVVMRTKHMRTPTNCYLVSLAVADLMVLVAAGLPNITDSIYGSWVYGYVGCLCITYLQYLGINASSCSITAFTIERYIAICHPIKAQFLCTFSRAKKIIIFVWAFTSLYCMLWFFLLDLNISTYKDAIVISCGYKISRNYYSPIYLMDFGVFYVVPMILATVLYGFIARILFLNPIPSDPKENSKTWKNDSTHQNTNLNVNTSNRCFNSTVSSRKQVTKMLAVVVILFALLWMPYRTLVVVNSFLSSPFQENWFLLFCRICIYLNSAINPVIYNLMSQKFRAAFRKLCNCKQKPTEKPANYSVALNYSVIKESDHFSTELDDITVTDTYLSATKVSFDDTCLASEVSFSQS
Progesterone receptor (Homo sapiens), sequence (P06401 whole entry, looked up): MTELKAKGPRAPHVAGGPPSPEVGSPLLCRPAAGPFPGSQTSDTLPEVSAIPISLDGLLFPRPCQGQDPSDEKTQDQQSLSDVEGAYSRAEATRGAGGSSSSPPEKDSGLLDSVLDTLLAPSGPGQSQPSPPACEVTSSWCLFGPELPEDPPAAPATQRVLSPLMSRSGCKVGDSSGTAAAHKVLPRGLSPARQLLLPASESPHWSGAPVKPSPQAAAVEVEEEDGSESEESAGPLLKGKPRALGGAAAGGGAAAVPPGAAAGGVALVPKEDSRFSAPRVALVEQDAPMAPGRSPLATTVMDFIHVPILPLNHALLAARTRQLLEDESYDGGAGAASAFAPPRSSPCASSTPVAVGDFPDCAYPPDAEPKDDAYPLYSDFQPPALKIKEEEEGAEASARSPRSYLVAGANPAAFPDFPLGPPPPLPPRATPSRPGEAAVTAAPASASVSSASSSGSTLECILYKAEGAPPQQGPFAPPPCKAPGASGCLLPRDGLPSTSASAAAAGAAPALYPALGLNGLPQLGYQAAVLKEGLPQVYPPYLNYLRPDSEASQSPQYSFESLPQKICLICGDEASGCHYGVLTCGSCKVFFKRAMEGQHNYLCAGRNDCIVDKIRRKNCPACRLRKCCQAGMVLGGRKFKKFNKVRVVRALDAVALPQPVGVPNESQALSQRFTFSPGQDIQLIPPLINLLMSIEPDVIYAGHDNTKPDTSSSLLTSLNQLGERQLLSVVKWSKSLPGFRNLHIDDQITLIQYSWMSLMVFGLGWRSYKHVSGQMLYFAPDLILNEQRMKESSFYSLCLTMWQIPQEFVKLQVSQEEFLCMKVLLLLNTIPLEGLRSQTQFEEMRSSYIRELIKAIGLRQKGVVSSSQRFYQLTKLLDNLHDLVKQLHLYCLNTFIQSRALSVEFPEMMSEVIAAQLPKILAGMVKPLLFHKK
Nuclear receptor subfamily 1 group I member 2 (Rattus norvegicus), sequence (Q9R1A7 whole entry, looked up): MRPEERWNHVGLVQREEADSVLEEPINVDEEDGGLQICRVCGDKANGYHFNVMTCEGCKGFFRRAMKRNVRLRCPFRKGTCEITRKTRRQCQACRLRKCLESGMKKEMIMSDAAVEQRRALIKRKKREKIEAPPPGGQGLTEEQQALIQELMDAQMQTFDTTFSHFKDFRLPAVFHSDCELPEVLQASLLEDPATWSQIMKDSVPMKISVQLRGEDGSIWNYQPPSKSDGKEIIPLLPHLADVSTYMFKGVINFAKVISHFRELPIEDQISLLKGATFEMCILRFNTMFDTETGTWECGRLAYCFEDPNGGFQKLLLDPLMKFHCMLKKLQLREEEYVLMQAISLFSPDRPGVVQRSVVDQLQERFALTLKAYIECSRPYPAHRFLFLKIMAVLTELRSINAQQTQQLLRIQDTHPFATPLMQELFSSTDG

With `Clc1cc(Cl)nc(Cl)n1`, the Potency result in [1], in assay [2], in assay [3], in [4], in [5] and in assay [6] was “inactive” each time. Also, the Potency result in assay [7], in assay [8], in assay [9], in assay [11], in assay [12] and in assay [13] was “inactive” each time. In addition, the Potency entry in assay [14], in [15] and in assay [16] was “inactive” in each case. For the same compound, the outcome in assay [10] was inactive.
For the compound `CC(=O)N/N=C/c1ccc([N+](=O)[O-])o1`, the Potency entry in assay [1], in assay [2], in assay [3], in [4], in assay [5] and in assay [6] was “inactive” in each case. The Potency entry in assay [7], in [8], in assay [9], in assay [11], in assay [13] and in [17] was “inactive” throughout. The Potency entry in assay [15], in assay [19] and in assay [20] was “inactive” each time. For the same compound, in [10], the result was inactive. The Potency in assay [14] is 29.8 µM (active). Also, the max activation in assay [18] is -3.83%.
Consider `CC(C)C(O)(c1ccc(OC(F)(F)F)cc1)c1cncnc1` (centres undefined), for which the Potency entry in [1], in assay [2], in assay [3], in [5], in [6] and in assay [7] was “inactive” in each case. The Potency entry in [8], in assay [9], in assay [11], in assay [12], in [13] and in assay [14] was “inactive” each time. Further, in assay [15], the Potency result was “inactive”. Further, in assay [4], the Potency was 30.5 µM (active). Moreover, the call in [10] was inactive.
With `CCCCCCCCN`, the Potency entry in assay [1], in [2], in [3], in assay [4], in assay [5] and in [6] was “inactive” each time. Further, the Potency result in assay [7], in assay [9], in assay [11], in [12], in assay [13] and in assay [14] was “inactive” throughout. Also, the Potency result in assay [17] and in assay [15] was “inactive” throughout. In assay [10], the compound was classed as inactive. In addition, the Potency in [16] is 27 µM (active).
Consider `Oc1cccc(O)c1O`, for which the Potency result in [1], in [3], in [4], in assay [5], in assay [6] and in assay [7] was “inactive” throughout. Also, the Potency entry in [8], in [9], in assay [11], in assay [13], in assay [17] and in [19] was “inactive” each time. Also, the Potency result in assay [20] is “inactive”. Moreover, the Potency in [2] was 68 µM (active); in assay [16], 60.6 µM (active). Moreover, the outcome in assay [10] was inactive. The max activation in [18] is -5.99%.
With `CC=C(Cl)Cl`, the Potency entry in assay [1], in assay [2], in assay [3], in [4], in assay [5] and in assay [6] was “inactive” each time. In addition, the Potency result in assay [7], in [8], in assay [9], in assay [11], in assay [12] and in [13] was “inactive” in each case. Further, the Potency entry in assay [14], in assay [17] and in assay [15] was “inactive” in each case. Moreover, the call in assay [10] was inactive.
Regarding `CC(C)(c1ccccc1)c1ccccc1`, the Potency result in [1], in assay [2], in [3], in assay [4], in assay [5] and in assay [6] was “inactive” throughout. The Potency result in assay [7], in assay [8], in assay [9], in assay [11], in assay [12] and in assay [13] was “inactive” in each case. In addition, the Potency result in [14] and in assay [15] was “inactive” in each case. Further, the result in assay [10] was inactive.
`CC1(C)O[C@@H]2C[C@H]3[C@@H]4C[C@H](F)C5=CC(=O)C=C[C@]5(C)[C@H]4[C@@H](O)C[C@]3(C)[C@]2(C(=O)CO)O1`: the Potency entry in [1], in assay [2], in [4], in [5], in [6] and in assay [7] was “inactive” each time. Besides, the Potency result in assay [8], in assay [12], in assay [13], in assay [14], in [17] and in assay [15] was “inactive” in each case. Besides, the Potency result in [19] and in assay [20] was “inactive” in each case. Also, the Potency is 0.0119 µM (active) in [3] and 8.91 µM (active) in assay [18].
